Shown are actives, neighbours in structure and some others; about 19% of the full set was active somewhere.
SW480 rereplic: DNA re-replication induction in SW480 cells | Potency, µM (series often up to 46.1 µM), most hits filed as activators | SW480 DNA re-replication, Hoechst DNA content imaging, 48 h | AID 624297 | hit rate 1.8% among 340,000; further: nearly all actives have a fitted effect of over 55% in size
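Quantitative HTS format with DMSO vehicle controls; 48 hr drug incubation at 37 C, then 40 min Hoechst staining and scanning imager measurement at 405 nm excitation.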
MCF10A rereplic: induces DNA re-replication in MCF 10a normal breast cells; MCF 10A DNA re-replication, Hoechst nuclear intensity, 48 h; Potency, µM (highest dose often 46.1 µM), actives largely listed as activators; hit rate 2.9% among 350,000; further: nearly all actives have a fitted effect of over 50% in size
DT40 TDP1 CPT: DT40-hTDP1 cell growth loss with CPT; chicken DT40 Tdp1-/-;hTDP1 cells + 20 nM CPT, ATP luminescence, 48 h; Potency, µM (titrated, usually from 46.2 µM), usual class: inhibitors; hit rate 12% among 420,000; AID 686979; further: nearly all actives have a fitted effect of over 55% in size
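Cell growth measured by CellTiter-Glo luminescence after a minimum 48 h, 37 C compound exposure with 20 nM CPT in Tdp1-knockout DT40 cells stably expressing hTDP1, seeded 400/well; qHTS titration format.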
IL-1B inflam inh: inflammasome signaling inhibition, IL-1 beta readout. THP-1 LPS/ATP IL-1B secretion, AlphaLISA, 16 h; hits give low values. activity change, % at 57.5 µM. hit rate 4.7% among 360,000. AID 743279; in the data active means activity change below about -50%; inconclusive means mostly about -30% to -49%
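Secreted IL-1B measured by AlphaLISA bead assay after 16 h compound exposure of THP-1 cells; compounds (final up to 57.5 uM) added 1 h before LPS (250 ng/mL) and ATP (1.25 mM) stimulation; lower signal means less secretion.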
BCR signal inh: inhibitors of chronic active B-cell receptor signaling; ABC-DLBCL IkBa-CBG/CBR reporter, luminescence ratio, 4 h; Potency, µM (highest dose often 46.1 µM), most hits filed as inhibitors; hit rate 0.05% among 340,000; active means well fitted inhibition curve with a large enough effect in the signal ratio, with a control signal flat, not every such curve was filed as active; inconclusive means small, poorly fitted or top-dose-only effect, or effect the other way, or a change in a side signal; the % refers to the signal ratio
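Doxycycline induced both beetle luciferases in TMD8 lymphoma cells; IKK-driven degradation limits the IkappaBalpha-fused green signal, while red luminescence normalises for cell number and nonspecific effects. Compounds tested up to 46 uM, 4 hrs.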
DT40 TDP1 no CPT: qHTS for Inhibitors of human tyrosyl-DNA phosphodiesterase 1 (TDP1): qHTS in cells in absence of CPT; DT40 Tdp1-/- hTDP1 cells, no CPT, ATP luminescence, 48 h; hit rate 15% among 420,000; Potency, µM (highest dose often 46.2 µM), usual class: inhibitors; further: nearly all actives have a fitted effect of over 55% in size
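Seeded 400 DT40-hTDP1 cells/well (vehicle DMSO, no 20 nM CPT); pinned compounds; ≥48 hr at 37 °C; CellTiter-Glo luminescence as viability measure.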
A number is an active result; – = inactive; ? = inconclusive; · = no result given; [ ] = dose if it differs, or a comment. Unless noted, the call rests on the fitted dose curve; in most records, active means well fitted curve in the direction sought with a large enough effect; inconclusive means small, poorly fitted or top-dose-only effect, or another doubt; inactive means no such curve, though single readings can be large; an effect the other way counts as inactive or inconclusive.

SMILES	SW480 rereplic	MCF10A rereplic	DT40 TDP1 CPT	IL-1B inflam inh	BCR signal inh	DT40 TDP1 no CPT
COCCN(CC(=O)NC1CCCCC1)C(=O)/C=C/C(=O)c1ccc(OC)cc1O	?	6.5µM	2.1µM	-101	–	2.3µM
COc1ccccc1-c1cc(NC=O)c2ncc(-c3cccc(C(=O)N(C)C)c3)n2c1	·	·	?	–	·	?
c1ccc(CNCc2ccco2)cc1	–	–	–	–	–	–
Cc1ccc(C)c(N(CC(=O)NC2CCCCC2)C(=O)c2csnn2)c1	–	–	–	–	–	–
O=C(NOC(=O)c1c(F)cccc1Cl)c1ccc(Cl)c(Cl)c1	–	–	–	–	?	–
COc1ccc(N=C2SCC(=O)N2CCc2ccc(OC)c(OC)c2)cc1	–	–	?	–	–	26µM
CCOC(=O)c1cnc(-n2cc(C)cn2)nc1Nc1ccccc1OCC	–	–	10µM	–	–	6.5µM
COc1cc(=O)n2c(c1C(=O)NCc1ccc3c(c1)OCO3)CCN(C(=O)c1ccc(C)cc1)CC2	·	·	–	·	·	–
O=C1CC(N2CCC(O)(c3ccc(Cl)cc3)CC2)C(=O)N1Cc1ccc(N2CCCC2=O)cc1 (centres undefined)	–	–	?	–	–	15µM
COc1ccccc1N(CC(=O)NCCSc1ccccc1)S(=O)(=O)c1ccc(C)cc1	·	·	?	·	·	16µM
CCc1cc2c(=O)c(-c3nc4ccccc4n3C)coc2c(CN2CCCCC2)c1O	–	–	?	–	–	?
S=C(Nc1ccccc1)Nc1ccc(OCc2ccc(Cl)cc2Cl)cc1	?	–[0.0737 µM]	18µM	–	–	?
CC1Cc2ccccc2N1Cc1cccc([N+](=O)[O-])c1 (centres undefined)	–	–	–	–	–	–
CCOC(=O)c1cc(OCC)c2c(ccc3cc(OC)ccc32)n1	·	·	?	–	·	5.8µM
COc1ccc(OC)c(-c2nc(C(N)=O)c3[nH]c(=O)n(-c4ccc(F)cc4)c3n2)c1	–	–	–	–	–	–
COC(=O)c1sc(S(=O)(=O)NC(C)C(=O)O)c(C(=O)OC)c1C (centres undefined)	–	–	–	–	–	–
Cc1cc(C(=O)CSc2nc3ccccc3c(=O)[nH]2)c(C)n1CC1CCCO1 (centres undefined)	–	–	13µM	–	–	10µM
Cc1ccc2cc(CN(CCO)Cc3nnnn3Cc3ccc(F)cc3)c(=O)[nH]c2c1	–[9.22 µM]	–	?	–	?	?
CCCS(=O)(=O)c1c(S(=O)(=O)CCC)c2c(C)cccn2c1C(N)=O	–	–	–	–	–	–
NC(=O)C[n+]1cccc2ccccc21	–	–	–	–	–	–
COc1ccc(OC)c(NC(=O)COc2coc(CN3CCc4ccccc43)cc2=O)c1	–	–	?	–	–	16.4µM
CC(C)CNC(=O)c1ccc(C2SCC(=O)N2Cc2ccccc2)cc1 (centres undefined)	–	?	?	–	?	16µM
Cc1noc(C)c1-c1ccc2ncnc(N(C)Cc3ccco3)c2c1	·	·	?	·	·	11.6µM
O=C(Nc1cccc(Cl)c1)c1ccc(F)c(S(=O)(=O)NCc2ccc3c(c2)OCO3)c1	–	?	–	–	?	26µM
Cc1ccc2nc(N3CCN(C(=O)CCC(=O)O)CC3)nc(-c3ccccc3)c2c1	–	21µM	–	–	–	–
SMILES	SW480 rereplic	MCF10A rereplic	DT40 TDP1 CPT	IL-1B inflam inh	BCR signal inh	DT40 TDP1 no CPT
CCCS(=O)(=O)NC(=O)C1(C)CCN(C(=O)c2ccc(C#N)cc2)C1 (centres undefined)	·	·	–	–	·	–
O=C(NN=Cc1ccccc1O)C(O)(c1ccccc1)c1ccccc1	?	–	23.1µM	–	·	8.2µM
COc1ccc(C(CNC(=O)C(C)(C)Oc2ccc(Cl)cc2)N2CCCCC2)cc1 (centres undefined)	–	–	?	–	–	?
COc1ccc(-c2cn3c(n2)sc2cc(C(=O)Nc4ccc(C)c(C)c4)ccc23)cc1	·	·	–	·	·	?
COc1ccccc1NC(=O)c1sc2ncn(Cc3ccccc3Cl)c(=O)c2c1C	·	·	–	·	–	?
C[C@@H](O)[C@@H]1C(=O)N2C(C(=O)O)=C([C@H]3CCCO3)S[C@H]12	–	–	·	·	·	·
Cc1cccc(C)c1N1C(=O)c2ccccc2NC(=O)C1C(=O)NCC(C)C (centres undefined)	·	·	–	–	·	–
CC1(C)Cc2cccc(Oc3cc(NN4CCCCC4)c([N+](=O)[O-])cc3[N+](=O)[O-])c2O1	–	–	?	–	–	16µM
CCn1c(=N)n(CC(=O)c2ccc(Br)s2)c2ccccc21	–	–	?	–	?	?
CC(=O)c1ccc(-c2cnc3c(NC=O)cc(-c4ccccc4Oc4ccccc4)cn23)cc1	·	·	?	–	·	21µM
Cc1ccc(CN2CCN(/N=C/c3ccc(O)c(O)c3)CC2)cc1	–	–	7.31µM	–	–	4.11µM
Cc1cccc(C)c1NC(=O)C1(C)CSCC(=O)N1CCc1c[nH]c2ccccc12 (centres undefined)	·	·	?	–	·	?
Cc1nc2ccc(NC(=O)c3cc(S(=O)(=O)N(C)c4ccccc4)ccc3Cl)cc2s1	–	–	1.84µM	–	–	1.84µM
Cc1cccc(C(=O)OCC(=O)c2c(N)n(CC(C)C)c(=O)n(C)c2=O)c1[N+](=O)[O-]	?	–	?	–	–	18µM
O=C(NCc1cccc(C(F)(F)F)c1)c1ccc2c(c1)OCCO2	–	–	–	–	–	–
Cn1cc(Br)c(C(=O)N/N=C/c2cc3c(cc2Cl)OCO3)n1	–	–	–	?	?	–
Cc1cc2c(cc1C)N(C(=O)CSc1nncn1C)C(C)(C)c1ssc(=S)c1-2	–	–	29µM	?	–	?
CCCCN(C(=O)c1cc(CC)c(C)s1)c1c(N)n(CCC)c(=O)[nH]c1=O	?	–	–	–	–	–
Cc1cccc(N(CC(=O)NCCSCc2cccc(Cl)c2)S(=O)(=O)c2ccccc2)c1C	·	·	?	·	·	20.6µM
COc1ccc(CN2CCC(=O)N([C@H](CO)Cc3ccccc3)CC2)cc1OC	–	–	?	–	–	?
